Compounds without any hit were thinned out: in the full panel of roughly 83,000, 20% have a hit.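 Values shown are percent growth following 48 h exposure of cells in 96-well plates to a single concentration of compound; below 10 was considered active.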 A number with no mark means an inactive call. Activity calls are given as the source filed them.

Assay in all cases: NCI-60 one-dose screen, 48 h (100 = growth as untreated, 0 = no growth, -100 = all killed)
Holding throughout (details): 10 µM unless noted

For assay [1], the system named is NCI-H23 lung.
In assay [2] the test system is NCI-H226 lung.
Assay [3] deals with NCI-H322M lung.
The test system of assay [4] is HOP-62 NSCLC.
For assay [5], the system named is NCI-H460 lung.
For assay [6], the system named is A549/ATCC NSCLC.
The subject of assay [7] is 786-0 renal.
Assay [8] relates to COLO 205 colon.
The subject of assay [9] is HOP-92 NSCLC.
Assay [10] has as its system NCI-H522 lung.

In the case of `COc1cc(-c2ccc(-[n+]3nc(-c4ccc([N+](=O)[O-])cc4)nn3-c3ccc([N+](=O)[O-])cc3)c(OC)c2)ccc1-[n+]1nc(-c2ccc([N+](=O)[O-])cc2)nn1-c1ccc([N+](=O)[O-])cc1`, the growth was 26.1% in assay [1]; -32.5% (active) in [2]; 44.3% in assay [3]; -59.7% (active) in assay [4]; 3.02% (active) in assay [5]; 11.8% in assay [6]. Besides, the growth in [7] is 0.457% (active); in assay [8], -69% (active).

On to `O=C1C(=O)c2cc([N+](=O)[O-])ccc2-c2ccccc21`, for which the growth in assay [1] was -71.8% (active); in [2] it was -98.7% (active); in [3], 96.9%; in [4], -93.3% (active); in assay [5], 16.4%; in assay [6], -52.2% (active). The growth in assay [7] is -96.7% (active); in assay [8], -56.9% (active).

On to `O=C(O)c1cccc2cccc(-c3c4ccc(=O)c(O)c-4oc4c(O)c(O)ccc34)c12`, for which the growth in [1] was 89.3%; in assay [2], 95.5%; in assay [3], 97.2%; in [5], 100%; in assay [9], 93.8%; in assay [10], 90.9%. Besides, the growth in assay [6] was 96.4%; in assay [7] it was 98.8%; in assay [8], 111%.

Consider `O=[N+]([O-])c1ccc2c(c1)Cc1ccccc1-2`, for which the growth was 99.9% in assay [1]; 108% in [2]; 106% in assay [3]; 94.8% in [4]; 99.9% in [5]; 94.8% in assay [6]. Also, the growth is 91% in assay [7] and 116% in assay [8].

In the case of `COc1cccc2c1C(=O)c1c(O)c3c(c(O)c1C2=O)C[C@@](O)(C(=O)CO)C[C@@H]3OC1CC(OC(C)=O)C(OC(C)=O)C(C)O1` (some centres not stated), the growth is -73.3% (active) in assay [2]; -12.8% (active) in assay [3]; -25.6% (active) in [4]; -56.2% (active) in assay [5]; -28.9% (active) in assay [9]; -34% (active) in [10]. For the same molecule, the growth in assay [7] is -17.3% (active); in assay [8] it was -6.8% (active).

On to `Cc1onc(-c2ccccc2)c1C(=O)N/N=C/c1cc(Cl)cc(Cl)c1O`, for which the growth in assay [1] is 53.2%; in assay [3], 16%; in assay [4], 39.3%; in assay [5] it was 22.7%; in assay [10] it was 28.7%; in [7], 27.4%. In addition, in assay [8], the growth is 16.9%.

As to `O=C1C=C(Cl)C(=O)c2ccccc21`, the growth in assay [1] was 99.6%; in assay [3], 88.8%; in assay [4], 84.5%; in [5] it was 101%; in [10] it was 11%; in [7], 110%. The growth in assay [8] was 93.2%.

On to `CC(CSc1n[nH]c(=S)s1)c1ccccc1` (configuration not stated), for which the growth in [1] is 106%; in [3], 118%; in assay [4] it was 108%; in assay [5], 114%; in assay [9], 101%; in assay [10], 79.3%. Moreover, the growth was 103% in [6], 111% in assay [7] and 105% in [8].

On to `NNc1cccc([N+](=O)[O-])c1`, for which the growth in assay [2] was 103%; in [3], 89%; in assay [5], 108%; in assay [9] it was 122%; in assay [10], 61.4%; in assay [7], 86.4%. Moreover, in [8], the growth is 110%.

Take `CN(C)c1ccc(/C=C/c2nccc3ccccc23)cc1`: the growth in [1] is 81.9%; in assay [2] it was 71.6%; in [4], 87.9%; in assay [5], 74.3%; in [9] it was 68.2%; in [6], 85.6%. The growth in assay [7] is 103%; in [8], 91.4%.

For the molecule `Oc1ccc2ccccc2c1N=Nc1ccccn1`, the growth in [1] was 42.6%; in assay [2] it was 19.1%; in assay [3], 47.8%; in assay [4], 30.1%; in assay [5], 17.4%; in assay [6], 53.5%. In addition, the figures for the growth in assay [7] and in [8] were 7.32% (active) and 15.9%, respectively.

In the case of `CSc1nc(C)c(C(=O)CCN2CCN(c3ccccn3)CC2)s1`, the growth was 106% in assay [1]; 107% in assay [2]; 107% in assay [3]; 106% in [5]; -64.2% (active) in assay [10]; 102% in assay [6]. Moreover, in assay [7], the growth is 101%.

As for `Cc1ccc2cccc(OC(=O)Nc3cccc(C(F)(F)F)c3)c2n1`, the growth was 37.1% in assay [1]; 67.7% in [2]; 88.7% in [3]; 27.5% in assay [5]; 37.2% in assay [10]; 42.7% in assay [6]. In addition, the growth in assay [7] was 78.6%; in assay [8], 62.3%.

For `CCCCCCCCCCCC[n+]1ccc(CCCCCCCCC)cc1`, the growth in assay [1] was -80.8% (active); in [2], -65.2% (active); in assay [3], 56.1%; in [4], -84.8% (active); in assay [5] it was -63.6% (active); in assay [10], -33.1% (active). For the same molecule, the growth was -85.1% (active) in assay [7] and -76.5% (active) in [8].

`CC(=O)N1CC(=O)NC1=S`: the growth in [1] is 98.3%; in [3] it was 102%; in [4] it was 97.7%; in [5], 103%; in assay [10] it was 92.2%; in assay [6], 94.9%. In addition, in assay [7], the growth is 102%.

In the case of `CN(C)c1ccc(/C=C/c2sc3ccc4ccccc4c3[n+]2C)cc1`, the growth is -25.9% (active) in assay [1]; -29.4% (active) in assay [2]; -10.5% (active) in [3]; -73.3% (active) in assay [4]; -40.9% (active) in [5]; -14% (active) in assay [6]. Besides, the growth in assay [7] is -90.8% (active); in [8], -85.8% (active).

Turning to `CCCCCCCCCCCC1N=C(N)N=C(N)N1c1cccc(Br)c1` (configuration not stated), the growth in assay [1] is 6.58% (active); in assay [2] it was 39.1%; in assay [3], 54.4%; in assay [4] it was -8.64% (active); in assay [5], -58.4% (active); in [6], 21.7%. The growth in [7] was 4.98% (active); in assay [8], -77.3% (active).

With `O=[N+]([O-])CC(O)c1ccccc1` (configuration not stated), the growth in assay [1] is 93.1%; in [2], 97.9%; in [3], 118%; in assay [4] it was 100%; in assay [5], 101%; in assay [10], 97.3%. Besides, the growth is 80.3% in assay [7] and 113% in assay [8].

As to `COC(=O)C(=[N+]=[N-])C(=O)c1ccc([N+](=O)[O-])o1`, the growth in assay [1] is 77.6%; in [3] it was 103%; in assay [4], 89.7%; in [5] it was 94%; in [9], 83.1%; in assay [10] it was -61.8% (active). In addition, the growth is 65.2% in assay [6], 107% in assay [7] and 23% in assay [8].

For the molecule `CCCc1cc(=O)oc2c3c(c4c(c12)OC(C)(C)CC4)OC(C)[C@H](C)[C@@H]3O` (some centres not stated), the growth in [1] was 81.4%; in assay [2] it was 81.1%; in assay [3] it was 106%; in [5] it was 85.7%; in [9], -1.36% (active); in [10] it was 57.7%. In addition, the growth in assay [6] is 72%; in assay [7], 86.4%.

With `Cc1ccc(N2C(=O)C=CC2=O)cc1`, the growth in assay [1] was 106%; in assay [2], 90.9%; in assay [4] it was 107%; in [10], 74.8%; in assay [6], 92%; in assay [7], 99.1%. The growth in assay [8] is 83.6%.

`CC(C)c1ccc(C(=O)OC2CCCC2)cc1`: the growth is 100% in [1]; 99.2% in assay [3]; 93.1% in [4]; 105% in assay [5]; 80.2% in assay [9]; 103% in assay [10]. The growth in assay [6] was 117%; in assay [7], 107%; in assay [8], 103%.

With `CCCCCCCCCCCCN1C(C)=CS/C1=C\C=C\c1scc(C)[n+]1CCCCCCCCCCCC`, the growth in [1] was 10.8%; in assay [2], 40.6%; in assay [3], 96.8%; in [4] it was 35.5%; in assay [9], 36.8%; in [10], 3.47% (active). In addition, the growth in assay [6] was 16.6%; in assay [7], 37.3%; in assay [8], 8.86% (active).

As to `Oc1ccc(Br)cc1Sc1cc(Br)ccc1O`, the growth was 9.64% (active) in [1]; 98.2% in assay [2]; 92% in [3]; 84.7% in assay [4]; 50.6% in [6]; 100% in assay [7]. Besides, the growth in assay [8] is 113%.

As for `Nc1nc(-c2ccccc2)nc(N)c1N=O`, the growth in [1] is 97.3%; in [2], 90.4%; in assay [3] it was 100%; in [5], 23.8%; in assay [9], 65.3%; in assay [10] it was -7.61% (active). In addition, the values for the growth in assay [6] and in assay [7] were 66% and 83.6%, respectively.

In the case of `CC(=O)OC1CC2CCC1(C)C2(C)C` (configuration not stated), the growth in assay [1] is 104%; in assay [2], 103%; in [5] it was 105%; in [9], 84.1%; in assay [6], 101%; in assay [7] it was 111%.

For `O=[N+]([O-])/C(=C/c1ccccc1)c1ccccc1`, the growth is 99.4% in assay [1]; 97.5% in [2]; 106% in assay [3]; 102% in assay [5]; 99.9% in assay [9]; 83% in assay [10]. In addition, the growth is 101% in assay [6], 97.9% in assay [7] and 112% in assay [8].

As to `CCCCCCCCCCCCCCCc1ccc(C(=O)C[n+]2ccccc2)cc1`, the growth is -62% (active) in assay [1]; -6.49% (active) in assay [2]; -99% (active) in assay [4]; -80.6% (active) in assay [5]; -87.1% (active) in [9]; -90.2% (active) in assay [10]. In assay [8], the growth was -90.5% (active).

Turning to `O=[n+]1c2ccccc2n([O-])c2cc(Cl)ccc21`, the growth was 91.3% in assay [1]; 98.5% in assay [3]; 77.4% in [4]; 42.7% in [5]; 72% in assay [10]; 32.1% in assay [7]. In [8], the growth is 76.5%.

These data come from PubChem BioAssay (NCI).
